Results published in PubChem BioAssay.
Calls of active or inactive are those of the source.

Columns and labels:
Albumin (Bos taurus) = Albumin (Bos taurus) (UniProt P02769); test: compounds binding labelled BSA control protein – biochemical, small-molecule microarray, Alexa647 label, 635/667 nm fluorescence, artefact control for SMM control protein annotation, profiling panel (AID 1118); details: BSA-A647 binding, fluorescence 635 nm, higher = more signal;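 also: score merges 667 nm emission intensity and signal-to-noise per printed compound spot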
Chain of Albumin (Bos taurus) (P02769 whole entry, looked up): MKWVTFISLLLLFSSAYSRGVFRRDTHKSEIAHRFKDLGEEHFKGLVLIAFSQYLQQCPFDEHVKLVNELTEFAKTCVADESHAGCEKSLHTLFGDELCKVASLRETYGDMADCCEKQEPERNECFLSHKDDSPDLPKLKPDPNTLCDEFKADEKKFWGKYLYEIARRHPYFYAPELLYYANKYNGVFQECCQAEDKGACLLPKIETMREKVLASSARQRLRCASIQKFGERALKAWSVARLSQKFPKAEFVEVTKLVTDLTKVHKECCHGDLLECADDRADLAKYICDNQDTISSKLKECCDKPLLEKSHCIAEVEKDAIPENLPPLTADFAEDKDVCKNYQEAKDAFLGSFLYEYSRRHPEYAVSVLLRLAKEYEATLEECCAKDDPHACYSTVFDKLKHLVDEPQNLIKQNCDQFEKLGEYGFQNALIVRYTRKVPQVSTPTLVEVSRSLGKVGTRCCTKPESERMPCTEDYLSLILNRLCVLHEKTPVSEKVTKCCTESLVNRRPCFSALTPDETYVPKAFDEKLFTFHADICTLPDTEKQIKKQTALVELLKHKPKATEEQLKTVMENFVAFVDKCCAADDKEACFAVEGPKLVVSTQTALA

[1] = probe aXIP binding to arrayed compounds – biochemical, NeuroSMM set, 635/667 nm fluorescence, primary screen (AID 1119); details: small-molecule microarray, higher = more signal, called active from +8 up or from −8 down;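 also: probe is the protein aXip251-270 applied at 1 µg/mL to compound-printed slides; binding of probe to printed compounds measured as 667 nm fluorescence plus signal to noise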
[2] = probe aNOTCH3 binding on compound microarray – biochemical, small-molecule microarray, 635/667 nm fluorescence, primary screen (AID 1120); details: higher = more signal;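 also: probe is a biotin-tagged antibody raised against NOTCH3 rather than NOTCH3 protein; score merges spot fluorescence near 667 nm with spot signal to noise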
[3] = probe aNOTCH2 binding on compound microarray – biochemical, small-molecule microarray, 635/667 nm fluorescence, primary screen (AID 1121); details: higher = more signal;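 also: score merges feature fluorescence read at 667 nm with its signal to noise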
[4] = target: Carbonic anhydrase 2 (Homo sapiens) (UniProt P00918); test: compounds binding carbonic anhydrase 2 – biochemical, small-molecule microarray, Alexa647-labelled CAII, profiling panel (AID 1122); details: CAII-A647 binding fluorescence, higher = more signal
[5] = COS7 lysate on small-molecule microarray, probe aHis, 635 nm (AID 1123); details: COS7 cell lysate, fluorescence, higher = more signal;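 also: z-score combines 667nm fluorescence intensity with signal-to-noise per printed compound spot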
[6] = probe aLAP1 signal on lysate-treated microarray – cell lysate, small-molecule microarray, COS7 lysate, primary screen (AID 1124); details: probe aLAP1, fluorescence, higher = more signal;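 also: lysate comes from COS7 cells expressing LAP1 and is applied at 0.3 µg/mL; score merges spot fluorescence near 667 nm with signal-to-noise over triplicate slides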
Sam68 (KHDRBS1) = test: compounds binding KHDRBS1 protein – biochemical, small-molecule microarray, 635 nm fluorescence, primary screen (AID 1125); details: higher = more signal;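 also: score merges 667 nm channel intensity with signal to noise over triplicate slides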
[7] = system: Chordin-like protein 2 (CHRDL2); test: compounds binding chordin-like 2 – biochemical, small-molecule microarray, 635 nm fluorescence, primary screen (AID 1126); details: fluorescence 635 nm, higher = more signal;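 also: printed compound slides probed with Chrdl2 protein at 4 µg/mL for 1 h at 4 C; score merges 667 nm emission intensity with signal to noise over three replicate slides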
[8] = target: Concanavalin-A (Canavalia ensiformis) (UniProt P02866); test: compounds binding concanavalin A lectin – biochemical, small-molecule microarray, Alexa647 label, 635 nm, artefact control for SMM control protein annotation, primary screen (AID 1127); details: ConA-A647 binding fluorescence, higher = more signal;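 also: z combines 667 nm emission intensity with signal-to-noise across three replicate slides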
Chain of Concanavalin-A (Canavalia ensiformis) (P02866 whole entry, looked up): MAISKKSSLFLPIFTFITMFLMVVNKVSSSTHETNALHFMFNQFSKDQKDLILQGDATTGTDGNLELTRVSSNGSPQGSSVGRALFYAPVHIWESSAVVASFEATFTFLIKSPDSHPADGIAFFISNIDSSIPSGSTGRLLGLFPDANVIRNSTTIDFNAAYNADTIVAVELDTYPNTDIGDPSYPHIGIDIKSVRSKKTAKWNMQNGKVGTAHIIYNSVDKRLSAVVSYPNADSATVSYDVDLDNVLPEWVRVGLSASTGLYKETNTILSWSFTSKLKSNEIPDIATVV

[9] = compounds binding Alexa647 anti-His antibody – biochemical, small-molecule microarray, 635 nm fluorescence, artefact control for SMM control protein annotation, primary screen (AID 1128); details: higher = more signal;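 also: score merges feature fluorescence with signal-to-noise for each printed compound spot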
[10] = system: Human papillomavirus type 1a E7 protein (residues 1-88); test: HPV1a E7 small-molecule binders, primary screen, biochemical, small-molecule microarray, residues 1-88, 635 nm (AID 1129); details: small-molecule microarray binding, fluorescence 635 nm; higher = more signal
[11] = target: Focal adhesion kinase 1 (Homo sapiens) (UniProt Q05397); test: PTK2 protein binding on printed compound slides – biochemical, small-molecule microarray, 635/667 nm fluorescence, BSA, DTT, primary screen (AID 1130); details: 635 nm fluorescence, higher = more signal;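 also: composite of spot emission at 667 nm and signal to noise over triplicate slides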
Chain of Focal adhesion kinase 1 (Homo sapiens) (Q05397 whole entry, looked up): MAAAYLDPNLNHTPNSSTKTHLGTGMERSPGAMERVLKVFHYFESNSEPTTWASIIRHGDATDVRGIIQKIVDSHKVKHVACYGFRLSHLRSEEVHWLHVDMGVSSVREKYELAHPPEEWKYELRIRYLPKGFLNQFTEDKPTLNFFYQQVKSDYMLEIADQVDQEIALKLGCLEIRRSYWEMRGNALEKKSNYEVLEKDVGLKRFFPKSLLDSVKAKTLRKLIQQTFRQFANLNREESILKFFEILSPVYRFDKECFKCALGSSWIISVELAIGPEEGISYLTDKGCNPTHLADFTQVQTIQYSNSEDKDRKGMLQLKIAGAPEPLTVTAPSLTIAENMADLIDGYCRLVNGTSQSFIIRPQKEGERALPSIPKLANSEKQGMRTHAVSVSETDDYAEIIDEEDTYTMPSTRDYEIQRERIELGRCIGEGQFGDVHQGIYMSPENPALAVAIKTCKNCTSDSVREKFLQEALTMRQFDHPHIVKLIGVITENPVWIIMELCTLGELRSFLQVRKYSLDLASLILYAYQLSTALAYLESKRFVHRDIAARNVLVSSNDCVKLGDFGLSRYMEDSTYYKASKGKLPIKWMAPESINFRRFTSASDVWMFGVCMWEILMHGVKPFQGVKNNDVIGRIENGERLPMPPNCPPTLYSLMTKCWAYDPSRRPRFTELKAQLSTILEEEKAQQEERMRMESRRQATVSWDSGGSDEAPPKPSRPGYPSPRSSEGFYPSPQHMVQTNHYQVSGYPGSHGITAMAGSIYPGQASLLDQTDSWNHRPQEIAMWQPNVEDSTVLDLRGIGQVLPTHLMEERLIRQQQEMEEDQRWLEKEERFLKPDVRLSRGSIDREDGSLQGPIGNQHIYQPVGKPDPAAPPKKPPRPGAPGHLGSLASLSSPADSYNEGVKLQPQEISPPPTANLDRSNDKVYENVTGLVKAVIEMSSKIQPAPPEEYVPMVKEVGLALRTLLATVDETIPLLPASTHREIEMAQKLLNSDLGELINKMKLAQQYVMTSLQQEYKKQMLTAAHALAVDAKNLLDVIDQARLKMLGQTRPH

[12] = system: Fibrinogen (Alexa647-labelled); test: Alexa647-fibrinogen binding to printed small molecules – biochemical, small-molecule microarray, 635/667 nm fluorescence, artefact control for SMM control-protein annotation, profiling panel (AID 1131); details: fibrinogen-A647 binding fluorescence, higher = more signal;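 also: z-score merges 667 nm fluorescence with per-spot signal-to-noise over triplicate slides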
[13] = target: Follistatin (Homo sapiens) (UniProt P19883); test: FST protein binding to printed compounds – biochemical, small-molecule microarray, 635/667 nm fluorescence, primary screen (AID 1132); details: 635 nm fluorescence, higher = more signal
Chain of Follistatin (Homo sapiens) (P19883 whole entry, looked up): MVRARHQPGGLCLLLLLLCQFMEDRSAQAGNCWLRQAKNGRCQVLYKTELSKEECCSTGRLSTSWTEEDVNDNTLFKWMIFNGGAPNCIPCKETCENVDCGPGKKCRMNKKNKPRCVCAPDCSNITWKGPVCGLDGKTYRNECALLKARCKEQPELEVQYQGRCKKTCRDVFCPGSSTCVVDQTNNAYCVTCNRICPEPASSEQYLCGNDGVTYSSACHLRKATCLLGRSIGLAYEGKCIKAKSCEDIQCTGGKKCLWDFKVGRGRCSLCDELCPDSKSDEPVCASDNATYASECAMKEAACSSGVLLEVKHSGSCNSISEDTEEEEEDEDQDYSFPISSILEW

[14] = target: Fibroblast growth factor 2 (Homo sapiens) (UniProt P09038); test: basic fibroblast growth factor binding to printed compounds – biochemical, small-molecule microarray, 635/667 nm fluorescence, primary screen (AID 1133); details: FGF2, fluorescence 635/667, higher = more signal
Chain of Fibroblast growth factor 2 (Homo sapiens) (P09038 whole entry, looked up): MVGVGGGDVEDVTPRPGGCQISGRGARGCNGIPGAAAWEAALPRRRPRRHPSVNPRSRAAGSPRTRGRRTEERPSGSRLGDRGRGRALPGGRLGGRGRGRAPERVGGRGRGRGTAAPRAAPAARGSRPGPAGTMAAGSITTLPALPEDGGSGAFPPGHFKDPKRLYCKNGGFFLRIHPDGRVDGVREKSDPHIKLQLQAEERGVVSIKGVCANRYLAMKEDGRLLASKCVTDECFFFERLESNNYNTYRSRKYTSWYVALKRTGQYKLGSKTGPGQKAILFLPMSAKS

[15] = JC-1 mitochondrial potential readout, lung cancer cells – cell-based, A549, JC-1 fluorescence, basal, 24 h, 100 nL, profiling panel (AID 1138); details: higher = more signal;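 also: A549 lung adenocarcinoma cells under basal conditions with no added stimulus; test concentration not given here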
Lefty1 = Lefty1 protein binding to printed compounds – biochemical, small-molecule microarray, 635/667 nm fluorescence, primary screen (AID 1139); details: fluorescence 635/667, higher = more signal
[16] = system: wheat germ agglutinin (Triticum aestivum), Alexa647-labelled; test: Alexa647-WGA lectin binding to printed small molecules – biochemical, small-molecule microarray, 635/667 nm fluorescence, artefact control for SMM control-protein annotation, profiling panel (AID 1140); details: WGA-A647 binding, 635 nm fluorescence, higher = more signal;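 also: score merges 667 nm feature emission with signal to noise over triplicate slides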
[17] = target: Luciferin 4-monooxygenase (Photinus pyralis) (UniProt P08659); test: inhibition of purified Photinus pyralis luciferase – biochemical, luminescence, purified enzyme, 2006 set, primary screen (AID 1141); details: purified firefly luciferase, SteadyGlo luminescence, 30 min; higher = more signal, called active from +8 up or from −8 down;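 also: cell-free assay with purified firefly luciferase at 100 ng per well in PBS; test concentration not given here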
Chain of Luciferin 4-monooxygenase (Photinus pyralis) (P08659 whole entry, looked up): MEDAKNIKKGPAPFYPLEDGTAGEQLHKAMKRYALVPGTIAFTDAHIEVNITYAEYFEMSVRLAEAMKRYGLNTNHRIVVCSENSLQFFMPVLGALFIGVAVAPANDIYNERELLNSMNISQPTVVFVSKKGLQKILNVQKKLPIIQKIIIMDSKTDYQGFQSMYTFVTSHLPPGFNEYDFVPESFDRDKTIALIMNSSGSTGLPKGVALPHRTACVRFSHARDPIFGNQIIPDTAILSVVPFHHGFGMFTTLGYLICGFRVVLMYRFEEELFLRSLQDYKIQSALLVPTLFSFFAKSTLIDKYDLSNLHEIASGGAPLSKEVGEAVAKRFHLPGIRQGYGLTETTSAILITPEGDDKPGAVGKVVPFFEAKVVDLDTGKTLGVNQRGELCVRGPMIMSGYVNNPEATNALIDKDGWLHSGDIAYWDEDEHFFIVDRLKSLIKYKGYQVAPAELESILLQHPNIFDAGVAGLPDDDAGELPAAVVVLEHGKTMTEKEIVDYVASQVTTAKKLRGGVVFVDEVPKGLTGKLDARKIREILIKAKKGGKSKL

SMILES | composite z-score (Albumin (Bos taurus)) | composite Z-score [1] | composite z-score [2] | composite z-score [3] | composite z-score [4] | composite z-score [5] | composite z-score [6] | composite z-score (Sam68 (KHDRBS1)) | composite z-score [7] | composite z-score [8] | composite z-score [9] | composite z-score [10] | composite z-score [11] | composite z-score [12] | composite z-score [13] | composite z-score [14] | z-score [15] | composite z-score (Lefty1) | composite z-score [16] | z-score [17]
COc1ccc(COC(=O)NN=C2C[C@@H](O)[C@@H](O)[C@@H]3[C@@H]4C(=O)N([C@@H](C)c5ccccc5)C(=O)[C@@H]4CC[C@H]23)cc1 | 0.434 | -0.259 (inactive) | 0.24 | 0.867 | -0.277 | 0.232 | -0.266 | -0.638 | -0.217 | 0.0744 | -0.485 | -0.521 | -0.393 | -0.137 | -0.528 | -0.509 | -0.419 | -0.794 | 0.271 | 0.779 (inactive)
CC(C)[C@@H](OCc1ccccc1)[C@H](C)C=NO[C@@H](C)c1cn([C@H](CO)Cc2ccccc2)nn1 | 0.449 | -0.0527 (inactive) | 0.209 | -0.146 | -0.227 | -0.205 | -0.0074 | 0.706 | 0.191 | -0.36 | 0.08 | -0.147 | -0.0232 | -0.157 | -0.0854 | 0.346 | -1.02 | 0.249 | 0.0578 | -0.197 (inactive)
CC(C)CON=C1C[C@@H](O)[C@@H](O)[C@@H]2[C@@H]3C(=O)N(C(C)(C)C)C(=O)[C@@H]3CC[C@@H]12 | -0.708 | 0.11 (inactive) | -0.157 | -0.14 | -0.488 | -0.75 | -0.0854 | 0.845 | 1.5 | -1.21 | -0.587 | -0.537 | -0.577 | -0.766 | 1.39 | 1.46 | -0.832 | 1.51 | -0.804 | 0.444 (inactive)
CCCCOC(OCCCC)C(O)CSc1ccc2ccccc2c1 (stereo not given) | -0.196 | -0.444 (inactive) | 0.0669 | -0.0682 | 0.028 | 0.125 | -0.0593 | 1.02 | 0.537 | 0.196 | 0.147 | 0.776 | 0.0661 | 0.329 | 0.586 | 0.296 | 0.428 | 0.489 | 0.264 | -0.842 (inactive)
CON=C[C@@H](OC)[C@H](C)C=CCC(=O)OC | -0.518 | 0.0575 (inactive) | -0.0014 | -0.201 | -0.312 | 0.157 | -0.195 | -0.258 | 0.231 | -0.105 | 1.66 | 0.158 | -0.069 | -1.5 | 0.0902 | 0.0231 | -0.223 | 0.0713 | -0.115 | -0.982 (inactive)
CCOC(=O)CCN1C(=O)[C@H]2[C@H]3[C@H](O)[C@H](O)CC(=O)[C@@H]3CC[C@H]2C1=O | 0.206 | -0.778 (inactive) | -0.0448 | -0.12 | 0.494 | 0.696 | -0.732 | 0.81 | 0.514 | 0.729 | 0.591 | 0.843 | -0.0508 | 0.532 | 0.64 | 1.28 | -0.466 | 1.38 | 0.157 | 0.426 (inactive)
CCN1C(=O)[C@H]2[C@H]3[C@H](O)[C@H](O)CC(=NOCC(C)C)[C@H]3CC[C@H]2C1=O | -0.369 | -0.14 (inactive) | 0.108 | -0.204 | -0.15 | -0.302 | 0.0041 | 0.0597 | 0.843 | -0.238 | 0.341 | 0.551 | -0.0956 | -0.326 | 0.818 | 0.4 | -0.087 | 0.717 | -0.312 | 0.404 (inactive)
